# Laboratory results taken from PubChem BioAssay.
# Values joined by “and” are separate entries in the source; they are usually repeats but may differ in a detail not shown here. Equal values may be shown once. Inconclusive results are not listed. Active and inactive are the calls of the source.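 How the source made its calls, unless noted: active means normalized viability below 100% at a tested concentration; inactive means the rest.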
# Legend:
# [1] = viability loss in pontine glioma line – cell-based, SU-DIPG-XVII, MIPE5.0, CellTiter-Glo, qHTS, dose response (AID 1347060; cut-off not given, nearly all actives have AC50 up to about 26 µM;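 on AC50: cells exposed to compound for 48 hours before viability readout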); conditions: CellTiter-Glo ATP luminescence
# [2] = viability loss in pontine glioma line – cell-based, SU-DIPG-XIII, MIPE4.0, CellTiter-Glo, qHTS, dose response (AID 1347061; cut-off not given, nearly all actives have AC50 up to about 37 µM;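 further: cells exposed to compound for 48 hours before readout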); conditions: CellTiter-Glo ATP luminescence
# [3] = viability loss in pontine glioma line – cell-based, JHH-DIPG-1, MIPE4.0, CellTiter-Glo, qHTS, dose response (AID 1347062; cut-off not given, nearly all actives have AC50 up to about 27 µM;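 on AC50: cells exposed to compound for two days before readout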); conditions: JHH-DIPG-1 viability, CellTiter-Glo ATP luminescence
# [4] = viability loss in pontine glioma line – cell-based, SU-DIPG-IV, MIPE4.0, CellTiter-Glo, qHTS, dose response (AID 1347063; cut-off not given, nearly all actives have AC50 up to about 30 µM;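 further: compound exposure lasted 48 hours before the viability readout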); conditions: CellTiter-Glo ATP luminescence
# [5] = viability loss in pontine glioma line – cell-based, SU-DIPG-XIII, MIPE5.0, CellTiter-Glo, qHTS, dose response (AID 1347064; cut-off not given, nearly all actives have AC50 up to about 23 µM;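 on AC50: cells exposed to compound for 48 hours before the viability read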); conditions: CellTiter-Glo ATP luminescence
# [6] = viability loss in pontine glioma line – cell-based, SU-DIPG-XXV, MIPE5.0, CellTiter-Glo, qHTS, dose response (AID 1347065; cut-off not given, nearly all actives have AC50 up to about 26 µM;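 further: cells exposed to compound for 48 hours before ATP readout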); conditions: CellTiter-Glo ATP luminescence
# [7] = growth inhibition of DIPG cells – cell-based, MIPE4.0 library, CellTiter-Glo luminescence, qHTS (AID 1347066; cut-off not given, nearly all actives have AC50 up to about 30 µM;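 further: cells exposed to compound for 48 hours before readout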); conditions: SU-DIPG-VI viability, CellTiter-Glo ATP luminescence
# [8] = JHH-DIPG-1 glioma cell viability, MIPE5.0 library, CellTiter-Glo luminescence, qHTS (AID 1347067; cut-off not given, nearly all actives have AC50 up to about 26 µM;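 further: cells exposed to compound for 48 hours before readout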); conditions: JHH-DIPG-1 glioma viability, CellTiter-Glo ATP luminescence
# [9] = growth inhibition of DIPG cells – cell-based, MIPE5.0 library, qHTS (AID 1347068; cut-off not given, nearly all actives have IC50 up to about 30 µM;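 on IC50: cells exposed to compound for 48 hours before viability readout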); conditions: SU-DIPG-XXV viability
# [10] = viability loss with induced miR-34 in A549 – imaging, A549 dox-inducible miR-34, nuclei and caspase counts, primary screen (AID 1347080;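 active means compounds whose cell count with miR-34 switched on is under 0.7 times the count with it off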); conditions: A549 miR-34 inducible, Hoechst nuclei count, 48 h
# [11] = compounds altering HSF1 focus formation in cells – imaging, Selleck Cancer Library (AID 1347162; in the data active means plate-normalised HSF1 focus index below about 0.46); conditions: human cells, HSF1 nuclear foci imaging, at 10 µM; SSMD: measured here: HSF1 foci SSMD mean; cell count: measured here: cell number; plate-normalised HSF1 focus index: stronger effect = lower value
# [12] = MELAS cybrid and Rieske KO viability enhancers – cell-based, MELAS cybrids, Rieske KO mouse fibroblasts, CellTiter-Glo, primary screen (AID 1508586;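 active means mean z-score across replicates of 1.96 or higher in either the MELAS or the Rieske mutant cell line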;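 further: z relative to plate mean and SD of compound and empty wells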); conditions: low glucose
# [13] = drug combination growth inhibition, ovarian cancer – cell-based, oncology-focused library, rucaparib conditional, profiling panel (AID 1508598); conditions: patient-derived ovarian cancer cells, CellTiter-Glo viability, 144 h, stronger effect = lower value
# [14] = growth inhibition, single agent or in combination, cell-based, chromothripsis tumors, cisplatin or BGB combos (AID 1671449; in the data active means inhibition above about 80%;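 further: cells exposed for 96 hours; 0% = vehicle DMSO and 100% = killing by high DMSO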); conditions: LFS_MB_P medulloblastoma cells
# [15] = growth inhibition, single agent and combos, cell-based, chromothripsis tumors, cisplatin or BGB combos (AID 1671450; in the data active means inhibition above about 80%;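 further: cells exposed to compound for four days; 0% = vehicle DMSO and 100% = cell killing by high DMSO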); conditions: HDN33 neuroblastoma cells, stronger effect = higher value
# [16] = growth inhibition, single agents and combos, ICB984, cell-based, cisplatin or BGB combos, synergistic combos for chromothripsis tumors (AID 1671451; call rule not given here;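 further: cells exposed for 96 hours before readout; 0% = vehicle DMSO and 100% = killing by high DMSO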); conditions: ICB984 medulloblastoma cells, drug combinations, stronger effect = higher value
# [17] = growth inhibition, single agents and combos, HTB85, cell-based, BGB or cisplatin IC20 combos, synergistic combos for chromothripsis tumors (AID 1671453; in the data active means inhibition above about 80%;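 further: cells exposed for 96 hours before readout; 0% = vehicle DMSO and 100% = high DMSO killing control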); conditions: HTB85 osteosarcoma cells, drug combinations, stronger effect = higher value
# [18] = growth inhibition, MDA-MB-436, cell-based, BGB or cisplatin combos, synergistic combos for chromothripsis tumors (AID 1671458; call rule not given here;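 further: cells exposed for 96 hours; 0% = vehicle DMSO and 100% = killing by high DMSO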); conditions: MDA-MB-436 breast carcinoma growth inhibition, drug combinations, stronger effect = higher value
# [19] = BT084 cell growth, single and combined drugs, ICGC_MB145, cisplatin and BGB IC40 combos (AID 1671461; in the data active means inhibition above about 80%;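 further: cells exposed to drugs for 96 hours; 0% = vehicle DMSO and 100% = high DMSO full killing control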); conditions: BT084 medulloblastoma cells, drug combinations, stronger effect = higher value
# [20] = RCMB18 cell growth, single agent and combined, cisplatin and BGB IC40 combos (AID 1671462; in the data active means inhibition above about 80%;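 further: cells exposed to compound for four days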); conditions: RCMB18 medulloblastoma cells, stronger effect = higher value
# [21] = stronger effect = lower value, cell number ratio, induced over uninduced
# [22] = measured here: relative caspase fold change +Dox/-Dox
# [23] = measured here: total cells with miR-34 induction, stronger effect = lower value
# [24] = measured here: total cells without miR-34 induction
# [25] = MELAS cybrid survival, CellTiter-Glo 48 h, stronger effect = higher value
# [26] = Rieske KO mouse fibroblast survival, CellTiter-Glo 72 h
structure (smiles),measurement,setting,value
CC(=O)Nc1nc(C)c(-c2ccc(Cl)c(S(=O)(=O)NCCO)c2)s1,AC50,[1],10.5 µM (active)
same,AC50,[2],7.43 µM (active)
same,AC50,[3],13.2 µM (active)
same,AC50,[4],2.09 µM (active)
same,AC50,[5],14.8 µM (active)
same,AC50,[6],6.61 µM (active)
same,AC50,[7],2.64 µM (active)
same,AC50,[8],16.6 µM (active)
same,IC50,[9],16.6 µM (active)
same,fold change,[10]; [21],1.06 (inactive)
same,fold change,[10]; [22],0.869
same,cell count,[10]; [23],3490
same,cell count,[10]; [24],3300
same,SSMD,[11],2.06
same,cell count,[11],7480
same,plate-normalised HSF1 focus index,[11],1.13 (inactive)
same,z-score,[12]; [25],-0.084 (inactive)
same,z-score,[12]; [26],1.03
same,viability,"[13]; at 0.000305 µM, OCI-C5x cells, with rucaparib 10 µM, 100% = cells with rucaparib alone",113% (inactive)
same,viability,"[13]; at 0.000305 µM, OCI-C5x cells, without rucaparib",119% (inactive)
same,viability,"[13]; at 0.000305 µM, OCI-P5x cells, with rucaparib 20 µM, 100% = cells with rucaparib alone",110% (inactive)
same,viability,"[13]; at 0.000305 µM, OCI-P5x cells, without rucaparib",117% (inactive)
same,viability,"[13]; at 0.00122 µM, OCI-C5x cells, with rucaparib 10 µM, 100% = cells with rucaparib alone",102% (inactive)
same,viability,"[13]; at 0.00122 µM, OCI-C5x cells, without rucaparib",126% (inactive)
same,viability,"[13]; at 0.00122 µM, OCI-P5x cells, with rucaparib 20 µM, 100% = cells with rucaparib alone",85.2% (active)
same,viability,"[13]; at 0.00122 µM, OCI-P5x cells, without rucaparib",107% (inactive)
same,viability,"[13]; at 0.00488 µM, OCI-C5x cells, with rucaparib 10 µM, 100% = cells with rucaparib alone",109% (inactive)
same,viability,"[13]; at 0.00488 µM, OCI-C5x cells, without rucaparib",123% (inactive)
same,viability,"[13]; at 0.00488 µM, OCI-P5x cells, with rucaparib 20 µM, 100% = cells with rucaparib alone",92.4% (active)
same,viability,"[13]; at 0.00488 µM, OCI-P5x cells, without rucaparib",112% (inactive)
same,viability,"[13]; at 0.0195 µM, OCI-C5x cells, with rucaparib 10 µM, 100% = cells with rucaparib alone",103% (inactive)
same,viability,"[13]; at 0.0195 µM, OCI-C5x cells, without rucaparib",120% (inactive)
same,viability,"[13]; at 0.0195 µM, OCI-P5x cells, with rucaparib 20 µM, 100% = cells with rucaparib alone",99.1% (active)
same,viability,"[13]; at 0.0195 µM, OCI-P5x cells, without rucaparib",115% (inactive)
same,viability,"[13]; at 0.0781 µM, OCI-C5x cells, with rucaparib 10 µM, 100% = cells with rucaparib alone",90.4% (active)
same,viability,"[13]; at 0.0781 µM, OCI-C5x cells, without rucaparib",125% (inactive)
same,viability,"[13]; at 0.0781 µM, OCI-P5x cells, with rucaparib 20 µM, 100% = cells with rucaparib alone",89.5% (active)
same,viability,"[13]; at 0.0781 µM, OCI-P5x cells, without rucaparib",107% (inactive)
same,viability,"[13]; at 0.313 µM, OCI-C5x cells, with rucaparib 10 µM, 100% = cells with rucaparib alone",93.3% (active)
same,viability,"[13]; at 0.313 µM, OCI-C5x cells, without rucaparib",116% (inactive)
same,viability,"[13]; at 0.313 µM, OCI-P5x cells, with rucaparib 20 µM, 100% = cells with rucaparib alone",88.3% (active)
same,viability,"[13]; at 0.313 µM, OCI-P5x cells, without rucaparib",108% (inactive)
same,viability,"[13]; at 1.25 µM, OCI-C5x cells, with rucaparib 10 µM, 100% = cells with rucaparib alone",95.9% (active)
same,viability,"[13]; at 1.25 µM, OCI-C5x cells, without rucaparib",122% (inactive)
same,viability,"[13]; at 1.25 µM, OCI-P5x cells, with rucaparib 20 µM, 100% = cells with rucaparib alone",92.7% (active)
same,viability,"[13]; at 1.25 µM, OCI-P5x cells, without rucaparib",110% (inactive)
same,viability,"[13]; at 5 µM, OCI-C5x cells, with rucaparib 10 µM, 100% = cells with rucaparib alone",94.4% (active)
same,viability,"[13]; at 5 µM, OCI-C5x cells, without rucaparib",132% (inactive)
same,viability,"[13]; at 5 µM, OCI-P5x cells, with rucaparib 20 µM, 100% = cells with rucaparib alone",39.1% (active)
same,viability,"[13]; at 5 µM, OCI-P5x cells, without rucaparib",60.5% (active)
same,inhibition,"[14]; at 0.5 µM, stronger effect = higher value",-45.2% (inactive)
same,inhibition,"[14]; measured here: combination with BGB IC20, at 0.005 µM",-29.7%
same,inhibition,"[14]; measured here: combination with BGB IC40, at 0.005 µM",-42%
same,inhibition,"[14]; measured here: combination with BGB IC40, at 0.05 µM",-7.74%
same,inhibition,"[14]; measured here: combination with cisplatin, at 0.5 µM, stronger effect = higher value",-52.3%
same,inhibition,"[14]; measured here: combination with cisplatin, at 5 µM, stronger effect = higher value",23.5%
same,inhibition,"[15]; BGB combo, at 5 µM",18.5%
same,inhibition,[15]; at 0.5 µM,22.6% (inactive)
same,inhibition,"[15]; cisplatin combo, at 5 µM",37%
same,inhibition,"[15]; measured here: with BGB IC20 combination, at 0.5 µM",13.7%
same,inhibition,"[15]; measured here: with cisplatin IC20 combination, at 0.5 µM",24.2%
same,inhibition,"[15]; single agent, at 5 µM",45%
same,inhibition,"[16]; BGB IC20 combo, at 0.005 µM",-5.45%
same,inhibition,"[16]; BGB IC40 combo, at 0.005 µM",3.46%
same,inhibition,"[16]; BGB IC40 combo, at 0.05 µM",30.7%
same,inhibition,[16]; at 0.5 µM,-2.76% (inactive)
same,inhibition,"[16]; cisplatin combo, at 0.05 µM",27.3%
same,inhibition,"[16]; cisplatin combo, at 0.5 µM",-19.5%
same,inhibition,"[16]; cisplatin combo, at 5 µM",2.87%
same,inhibition,"[16]; measured here: 5 uM single agent, at 5 µM",5.64%
same,inhibition,[17]; at 0.5 µM,10.5% (inactive)
same,inhibition,"[17]; measured here: with BGB IC20, at 0.5 µM",11.8%
same,inhibition,"[17]; measured here: with BGB IC20, at 5 µM",42.2%
same,inhibition,"[17]; measured here: with cisplatin IC20, at 0.5 µM",8.49%
same,inhibition,"[17]; measured here: with cisplatin IC20, at 5 µM",30.2%
same,inhibition,"[17]; single agent, at 5 µM",46.6%
same,inhibition,[18]; at 0.5 µM,1.41% (inactive)
same,inhibition,"[18]; measured here: BGB combination, at 0.5 µM",-2.21%
same,inhibition,"[18]; measured here: BGB combination, at 5 µM",-3.92%
same,inhibition,"[18]; measured here: cisplatin combination, at 0.5 µM",-6.73%
same,inhibition,"[18]; measured here: cisplatin combination, at 5 µM",-16.3%
same,inhibition,[19]; at 0.5 µM,10.3% (inactive)
same,inhibition,"[19]; cisplatin combination, at 0.5 µM",14.9%
same,inhibition,"[19]; cisplatin combination, at 5 µM",-88.1%
same,inhibition,"[19]; measured here: BGB IC40 combination 0.05 uM, at 0.05 µM",3%
same,inhibition,"[19]; single agent, at 5 µM",29.8%
same,inhibition,[20]; at 0.5 µM,9.76% (inactive)
same,inhibition,"[20]; cisplatin combo, at 5 µM",16.5%
same,inhibition,"[20]; measured here: BGB IC40 combination, at 0.05 µM",-25%
same,inhibition,"[20]; measured here: combination with cisplatin, at 0.5 µM",0.78%
same,inhibition,"[20]; single agent, at 5 µM",15.1%
Cc1cccc(-c2[nH]ncc2-c2ccc3ncccc3n2)n1,outcome,[1],inactive
same,outcome,[2],inactive
same,outcome,[3],inactive
same,outcome,[4],inactive
same,outcome,[5],inactive
same,outcome,[6],inactive
same,outcome,[7],inactive
same,outcome,[8],inactive
same,outcome,[9],inactive
same,fold change,[10]; [21],0.969 (inactive) and 0.891 (inactive)
same,fold change,[10]; [22],0.983 and 0.417
same,cell count,[10]; [23],9850 and 8880
same,cell count,[10]; [24],10200 and 9960
same,z-score,[12]; [25],-0.572 (inactive)
same,z-score,[12]; [26],0.111
